Laboratory results: PubChem BioAssay AID2025 (NMMLSC, 2009)
About 980 (0.3%) of roughly 330,000 compounds were called active. Shown is part of a subset that was picked to be rich in actives. Unmarked numbers belong to inactive results.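 The calls were made as follows: active = percent response vs DMSO below 50%; inconclusive = fewer than 70 events counted for the yeast strain; inactive = the rest.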

Assay: compounds altering RPL19A-GFP fluorescence, TOR branch – cell-based, S. cerevisiae, multiplex flow cytometry, MLPCN, primary screen (AID 2025);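 also: median channel GFP fluorescence of the barcoded RPL19A-GFP strain; ratio of sample median GFP to plate DMSO average so 100% = DMSO; lower means less RPL19A-GFP as with rapamycin TOR inhibition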
Conditions: S. cerevisiae RPL19A-GFP strain, 3 h, at 10 µM, active compounds read low

| SMILES | percent response vs DMSO |
| --- | --- |
| C/C(CCc1c[nH]c2ccccc12)=N\O | 100% |
| OCC#CC[N+]1(CC#Cc2ccccc2)CCCC1 | 99.6% |
| Cc1cccc2c(CCN)c[nH]c12 | 101% |
| OC1/C(=C/c2ccc(C(F)(F)F)cc2)N2CCC1CC2 (stereo not given) | 97.2% |
| NCCc1c[nH]c2ccc(O)cc12 | 32.1% [may fluoresce violet] (active) |
